From article PMC8384837, “Expanding the binding specificity for RNA recognition by a PUF domain”
Changes are numbered by the printed parent chain.

Experiments:
Assay in all cases: yeast three-hybrid, YBZ-1, SC-Leu-His + 0.5 mM 3-AT, 4 days
Conditions in all cases: tags: N-Gal4 AD-HA kept; label: inside an RPR1-promoter hybrid RNA with tandem MS2 sites; ssRNA
PUM1 PUF domain R5-KNS = PUM1 PUF domain R5-KNS (Homo sapiens, UniProt Q14671 828-1176, C1007K;R1008N;Q1011S)
Procedure, shortened: (§1)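 The interaction score is the log change in how often each variant appears, from input to selection. Frequencies came from PCR-amplified, Illumina-sequenced repeat regions of Pumilio-1 PUF domain libraries grown in strain YBZ-1 (LexA–MS2 coat fusion, HIS3 reporter) alongside matching RNA elements. Input plates were SC-Leu and selection plates were SC-Leu-His + 0.5 mM 3-AT, each for four days, and the log2 calculation used a pseudocount of 1 where a variant was absent.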

PUM1 PUF domain R5-CRR = PUM1 PUF domain R5-CRR (Homo sapiens, UniProt Q14671 828-1176, Q1011R)
Procedure, shortened: as §1

PUM1 PUF domain R5-RSS = PUM1 PUF domain R5-RSS (Homo sapiens, UniProt Q14671 828-1176, C1007R;R1008S;Q1011S)
Procedure, shortened: as §1

PUM1 PUF domain R4-SQS = PUM1 PUF domain R4-SQS (Homo sapiens, UniProt Q14671 828-1176, N971S;H972Q;Q975S)
Procedure, shortened: as §1

PUM1 PUF domain R8-QWF = PUM1 PUF domain R8-QWF (Homo sapiens, UniProt Q14671 828-1176, N1122Q;Y1123W;Q1126F)
Procedure, shortened: as §1

PUM1 PUF domain R8-KFM = PUM1 PUF domain R8-KFM (Homo sapiens, UniProt Q14671 828-1176, N1122K;Y1123F;Q1126M)
Procedure, shortened: as §1

PUM1 PUF domain R4-QPC = PUM1 PUF domain R4-QPC (Homo sapiens, UniProt Q14671 828-1176, N971Q;H972P;Q975C)
Procedure, shortened: as §1

PUM1 PUF domain R8-RFA = PUM1 PUF domain R8-RFA (Homo sapiens, UniProt Q14671 828-1176, N1122R;Y1123F;Q1126A)
Procedure, shortened: as §1

PUM1 PUF domain R6-FYK = molecular target: T1, PUM1 PUF domain R6-FYK (Homo sapiens, UniProt Q14671 828-1176, N1043F;Q1047K)
T1 sequence: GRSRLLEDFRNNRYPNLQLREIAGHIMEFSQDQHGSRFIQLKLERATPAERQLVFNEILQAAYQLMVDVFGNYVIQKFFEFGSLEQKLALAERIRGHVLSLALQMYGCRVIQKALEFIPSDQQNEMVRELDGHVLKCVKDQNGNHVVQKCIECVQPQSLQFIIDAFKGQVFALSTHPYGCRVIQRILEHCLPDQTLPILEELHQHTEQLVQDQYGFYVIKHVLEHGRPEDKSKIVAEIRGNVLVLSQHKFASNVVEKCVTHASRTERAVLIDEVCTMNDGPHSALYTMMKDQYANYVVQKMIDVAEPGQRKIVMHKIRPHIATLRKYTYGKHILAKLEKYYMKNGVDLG
Procedure, shortened: as §1

PUM1 PUF domain R5-RGN = PUM1 PUF domain R5-RGN (Homo sapiens, UniProt Q14671 828-1176, C1007R;R1008G;Q1011N)
Procedure, shortened: as §1

PUM1 PUF domain R3-SRW = PUM1 PUF domain R3-SRW (Homo sapiens, UniProt Q14671 828-1176, C935S;Q939W)
Procedure, shortened: as §1

PUM1 PUF domain R1-NCS = PUM1 PUF domain R1-NCS (Homo sapiens, UniProt Q14671 828-1176, S863N;R864C;Q867S)
Procedure, shortened: as §1

PUM1 PUF domain R1-CRR = PUM1 PUF domain R1-CRR (Homo sapiens, UniProt Q14671 828-1176, S863C;Q867R)
Procedure, shortened: as §1

PUM1 PUF domain R6-TRE = molecular target: T2, PUM1 PUF domain R6-TRE (Homo sapiens, UniProt Q14671 828-1176, N1043T;Y1044R;Q1047E)
T2 sequence: T1 sequence with F216T, Y217R, K220E
Procedure, shortened: as §1

PUM1 PUF domain R3-LSS = PUM1 PUF domain R3-LSS (Homo sapiens, UniProt Q14671 828-1176, C935L;R936S;Q939S)
Procedure, shortened: as §1

PUM1 PUF domain R3-QRI = PUM1 PUF domain R3-QRI (Homo sapiens, UniProt Q14671 828-1176, C935Q;Q939I)
Procedure, shortened: as §1

PUM1 PUF domain R7-ISR = PUM1 PUF domain R7-ISR (Homo sapiens, UniProt Q14671 828-1176, S1079I;N1080S;E1083R)
Procedure, shortened: as §1

PUM1 PUF domain R7-MSG = PUM1 PUF domain R7-MSG (Homo sapiens, UniProt Q14671 828-1176, S1079M;N1080S;E1083G)
Procedure, shortened: as §1

For “GGCUAGAACUAGUGGAUCCCCCGGCGCCCGGCGGCUCGAGCCCGGGUAAGUGUCAAUAGUCUGCAUGCCGCCGGGCGCCAUGCCUGCAGGUCGACUCUAGAAAACAUG”, the binding signal (PUM1 PUF domain R5-KNS) was 4.54 log2 enrichment (interaction score), the binding signal (PUM1 PUF domain R5-CRR) was 4.63 log2 enrichment (interaction score) and the binding signal (PUM1 PUF domain R5-RSS) was 2.89 log2 enrichment (interaction score).

“GGCUAGAACUAGUGGAUCCCCCGGCGCCCGGCGGCUCGAGCCCGGGUAAGUGUAAAUAGUCUGCAUGCCGCCGGGCGCCAUGCCUGCAGGUCGACUCUAGAAAACAUG” was tested, and the binding signal (PUM1 PUF domain R4-SQS) was 2.72 log2 enrichment (interaction score), the binding signal (PUM1 PUF domain R5-CRR) was 2.75 log2 enrichment (interaction score) and the binding signal (PUM1 PUF domain R8-QWF) was 2.1 log2 enrichment (interaction score). The binding signal (PUM1 PUF domain R8-KFM) was 2.58 log2 enrichment (interaction score), the binding signal (PUM1 PUF domain R4-QPC) was 0.51 log2 enrichment (interaction score) and the binding signal (PUM1 PUF domain R8-RFA) was 5.72 log2 enrichment (interaction score). The binding signal (PUM1 PUF domain R6-FYK) was 5.82 log2 enrichment (interaction score), the binding signal (PUM1 PUF domain R5-RGN) was 0.69 log2 enrichment (interaction score) and the binding signal (PUM1 PUF domain R3-SRW) was 2.61 log2 enrichment (interaction score).

With “GGCUAGAACUAGUGGAUCCCCCGGCGCCCGGCGGCUCGAGCCCGGGUAAGUGUAUAUAGUCUGCAUGCCGCCGGGCGCCAUGCCUGCAGGUCGACUCUAGAAAACAUG” the binding signal (PUM1 PUF domain R4-SQS) was 0.2 log2 enrichment (interaction score) and the binding signal (PUM1 PUF domain R4-QPC) was 2.52 log2 enrichment (interaction score).

“GGCUAGAACUAGUGGAUCCCCCGGCGCCCGGCGGCUCGAGCCCGGGUAAGUGUAAAUUGUCUGCAUGCCGCCGGGCGCCAUGCCUGCAGGUCGACUCUAGAAAACAUG” was tested, and the binding signal (PUM1 PUF domain R1-NCS) was 3.38 log2 enrichment (interaction score) and the binding signal (PUM1 PUF domain R1-CRR) was 0.67 log2 enrichment (interaction score).

In the case of “GGCUAGAACUAGUGGAUCCCCCGGCGCCCGGCGGCUCGAGCCCGGGUAAGUGUAAAUCGUCUGCAUGCCGCCGGGCGCCAUGCCUGCAGGUCGACUCUAGAAAACAUG”, the binding signal (PUM1 PUF domain R1-CRR) is reported as 2.5 log2 enrichment (interaction score).

For “GGCUAGAACUAGUGGAUCCCCCGGCGCCCGGCGGCUCGAGCCCGGGUAAGUGGAAAUAGUCUGCAUGCCGCCGGGCGCCAUGCCUGCAGGUCGACUCUAGAAAACAUG”, the binding signal (PUM1 PUF domain R6-TRE) was 5.05 log2 enrichment (interaction score).

For “GGCUAGAACUAGUGGAUCCCCCGGCGCCCGGCGGCUCGAGCCCGGGUAAGUGUAAGUAGUCUGCAUGCCGCCGGGCGCCAUGCCUGCAGGUCGACUCUAGAAAACAUG”, the binding signal (PUM1 PUF domain R3-LSS) was 5.06 log2 enrichment (interaction score) and the binding signal (PUM1 PUF domain R3-QRI) was 3.99 log2 enrichment (interaction score).

With “GGCUAGAACUAGUGGAUCCCCCGGCGCCCGGCGGCUCGAGCCCGGGUAAGUGUAAUUAGUCUGCAUGCCGCCGGGCGCCAUGCCUGCAGGUCGACUCUAGAAAACAUG” the binding signal (PUM1 PUF domain R3-LSS) was 3.25 log2 enrichment (interaction score).

With “GGCUAGAACUAGUGGAUCCCCCGGCGCCCGGCGGCUCGAGCCCGGGUAAGUUUAAAUAGUCUGCAUGCCGCCGGGCGCCAUGCCUGCAGGUCGACUCUAGAAAACAUG” the binding signal (PUM1 PUF domain R7-ISR) was 5.98 log2 enrichment (interaction score) and the binding signal (PUM1 PUF domain R7-MSG) was 3.37 log2 enrichment (interaction score).

With “GGCUAGAACUAGUGGAUCCCCCGGCGCCCGGCGGCUCGAGCCCGGGUAAGCGUAAAUAGUCUGCAUGCCGCCGGGCGCCAUGCCUGCAGGUCGACUCUAGAAAACAUG” the binding signal (PUM1 PUF domain R8-QWF) was 2.87 log2 enrichment (interaction score), the binding signal (PUM1 PUF domain R8-KFM) was 2.54 log2 enrichment (interaction score) and the binding signal (PUM1 PUF domain R8-RFA) was 5.73 log2 enrichment (interaction score).

In the case of “GGCUAGAACUAGUGGAUCCCCCGGCGCCCGGCGGCUCGAGCCCGGGUAAGUGUUAAUAGUCUGCAUGCCGCCGGGCGCCAUGCCUGCAGGUCGACUCUAGAAAACAUG”, the binding signal (PUM1 PUF domain R5-RSS) is reported as 2.86 log2 enrichment (interaction score) and the binding signal (PUM1 PUF domain R5-RGN) is reported as 2.27 log2 enrichment (interaction score).
